# Calls of active or inactive are those of the source.
# Tested on: not listed separately
# Test: blood-stage malaria parasite viability loss – strain 3D7, DAPI fluorescence, 100 nL, primary screen (AID 1184);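 further: parasites grown inside human red blood cells in medium with human serum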
# Conditions: P. falciparum 3D7 growth, 3 d, higher = more signal
row,SMILES,z-score
1,CCOC(=O)CCN1C(=O)[C@H]2[C@H]3[C@H](O)[C@H](O)CC(=O)[C@@H]3CC[C@H]2C1=O,-0.0726
2,O=C1CCCC=C1C(O)c1ccc([N+](=O)[O-])cc1 (centres undefined),0.938
3,COC(=O)[C@H](C)NC(=O)CCC1CC(OC(=O)NCCc2ccc(F)cc2)CC2(CCCC(COC(=O)NCCOc3ccccc3)O2)O1 (some centres undefined),-1.84
4,CC#CCOCCC=C1c2ccccc2[C@@H](OC)[C@@H]1C,-1.02
5,Cc1ccc2[nH]c3nc(CCCn4ccnc4-c4ccccc4)nnc3c2c1,-1.09
6,COc1ccc(COC(=O)NN=C2C[C@@H](O)[C@@H](O)[C@@H]3[C@@H]4C(=O)N(Cc5ccc6c(c5)OCO6)C(=O)[C@@H]4CC[C@H]23)cc1,-0.427
7,CCOC(=O)[C@H](Cc1ccccc1)NC(=O)CCC1CC(OC(=O)NCc2cccc3ccccc23)CC2(CCCC(COC(=O)NCc3ccc4c(c3)OCO4)O2)O1 (some centres undefined),0.721
8,CC(=O)OC[C@H]1O[C@H](CC=NOC(C)CN2CCCc3nc(C)c(C)cc32)C=C[C@@H]1OC(C)=O (some centres undefined),-0.224
9,O=C1[C@H]2[C@H]3[C@H](O)[C@H](O)CC(=NO[C@@H]4O[C@H](CO)[C@@H](O)[C@H](O)[C@H]4O)[C@H]3CC[C@H]2C(=O)N1C[C@@H]1CCCO1,0.656
10,C#CCCCON=C1C[C@@H](O)[C@@H](O)[C@@H]2[C@@H]3C(=O)N(C[C@@H]4CCCO4)C(=O)[C@@H]3CC[C@@H]12,1.38
11,CCN1C(=O)[C@H]2[C@H]3[C@H](O)[C@H](O)CC(=NOCC[C@@H]4C=C[C@H](OC(C)=O)[C@@H](COC(C)=O)O4)[C@@H]3CC[C@H]2C1=O,0.145
12,CC(=O)OC[C@H]1O[C@@H](ON=C(C)CCC(=O)OC[C@H]2O[C@H](C#Cc3ccccc3)C=C[C@@H]2Oc2ccc(C)cc2)[C@H](OC(C)=O)[C@@H](OC(C)=O)[C@@H]1OC(C)=O,-0.713
13,CO[C@H]1C[C@@H]2C[C@H](O)CC(CC(=O)O[C@@H](C=CCC(C)C)C[C@@H]3CC[C@H](C)[C@@H](C1)O3)O2,-0.825

# Biological target: Homeobox protein Hox-A13 (Mus musculus) (UniProt Q62424)
# Sequence (Q62424 whole entry, looked up): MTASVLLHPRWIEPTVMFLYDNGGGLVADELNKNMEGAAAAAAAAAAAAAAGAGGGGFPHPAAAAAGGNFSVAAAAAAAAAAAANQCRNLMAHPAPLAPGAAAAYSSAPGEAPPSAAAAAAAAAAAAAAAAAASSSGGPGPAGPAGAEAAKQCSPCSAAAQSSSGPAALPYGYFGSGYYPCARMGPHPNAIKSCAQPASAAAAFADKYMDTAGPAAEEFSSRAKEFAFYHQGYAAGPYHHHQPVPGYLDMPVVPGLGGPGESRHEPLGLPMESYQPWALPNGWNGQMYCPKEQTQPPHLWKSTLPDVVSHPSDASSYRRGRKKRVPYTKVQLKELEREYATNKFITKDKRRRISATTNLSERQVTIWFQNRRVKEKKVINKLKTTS
# Test: disruptors of Hoxa13 oligonucleotide interaction – biochemical, fluorescence polarization, labeled oligonucleotide, primary screen (AID 1185)
# Conditions: Hoxa13:DNA binding, 15 min, higher = more signal, called active from +8 up or from −8 down
row,SMILES,z-score
1,CC1(C)O[C@H]2OC([C@H](O)CON3C(=O)c4ccccc4C3=O)[C@H](O)[C@H]2O1 (some centres undefined),0.366 (inactive)
2,C=CC[C@@H]1C=C[C@H](ON=C2C[C@@H](O)[C@@H](O)[C@@H]3[C@@H]4C(=O)N(CC)C(=O)[C@@H]4CC[C@@H]23)[C@@H](CO)O1,0.0713 (inactive)
3,O=C1C2=CC[C@H]3C(=O)N(C[C@@H]4CCCO4)C(=O)[C@H]3[C@H]2[C@H](O)[C@@H]2O[C@H]12,-3.47 (inactive)
4,COc1cccc([C@H]2Oc3ccc(OC)cc3C(=NOCC[C@@H]3C=C[C@H](OC(C)=O)[C@@H](COC(C)=O)O3)[C@@H]2O)c1,-5.39 (inactive)
5,CC(C)C(=O)N[C@H]1CCCN1C(=O)C=Cc1ccccc1,-2.18 (inactive)
6,CC(CCC(=O)OC[C@H]1O[C@H](C#Cc2ccccc2)C=C[C@@H]1Oc1ccc(C)cc1)=NOC(C)CN1CCCc2nc(C)c(C)cc21 (some centres undefined),-3.93 (inactive)
7,O=C1[C@H]2[C@H]3[C@H](O)[C@H](O)CC(=NOC[C@@H](O)COCc4ccco4)[C@@H]3CC[C@H]2C(=O)N1Cc1ccc2c(c1)OCO2,0.263 (inactive)
8,C#CCCCON=C1C[C@@H](O)[C@@H](O)[C@@H]2[C@@H]3C(=O)N(CC)C(=O)[C@@H]3CC[C@H]12,0.0042 (inactive)
9,COc1ccc(O[C@H]2C=C[C@@H](c3ccccc3)O[C@@H]2CON=C(C)CCN2CCCc3nc(C)c(C)cc32)cc1,-4.5 (inactive)
10,COc1ccc(COC(=O)NN=C2C[C@@H](O)[C@@H](O)[C@@H]3[C@@H]4C(=O)N(c5cccc(Oc6ccccc6)c5)C(=O)[C@@H]4CC[C@H]23)cc1,-3.81 (inactive)
11,CC(CCN1CCCc2nc(C)c(C)cc21)=NOC[C@@H](O)COCc1ccco1,-8.38 (active)
12,C#CCCCON=C1C[C@@H](O)[C@@H](O)[C@@H]2[C@@H]3C(=O)N(C4CCCCC4)C(=O)[C@@H]3CC[C@@H]12,-4.64 (inactive)
13,O=C1[C@H]2[C@H]3[C@H](O)[C@H](O)CC(=NO[C@@H]4O[C@H](CO)[C@@H](O)[C@H](O)[C@H]4O)[C@@H]3CC[C@H]2C(=O)N1C[C@@H]1CCCO1,-0.192 (inactive)
14,CC(CCN1CCCc2nc(C)c(C)cc21)=NOC[C@@H](C)[C@H](OCc1ccccc1)C(C)C,-3.09 (inactive)
15,C=CCOCC1CN2[C@@H](CC[C@@H](C)[C@@H]2c2ccc(Br)cc2)C(=O)O1 (some centres undefined),-0.43 (inactive)
16,CC(C)=NOC(C)CN1CCCCc2nc(C)c(C)cc21 (centres undefined),-1.28 (inactive)
17,CC(=O)OC[C@H]1O[C@H](CC=NOC[C@@H](O)[C@H]2O[C@@H]3OC(C)(C)O[C@@H]3[C@H]2O)C=C[C@@H]1OC(C)=O,-0.147 (inactive)
18,C[C@@H]1CC[C@H]2C(=O)N3[C@@H](CC[C@@H](C)[C@@H]3c3ccc(Br)cc3)C(=O)N2[C@H]1c1ccc(Br)cc1,-3.21 (inactive)

row,SMILES,z-score
1,CC(C)(C)N1C(=O)[C@H]2[C@H]3[C@H](O)[C@H](O)CC(=NNC(=O)OCc4ccccc4)[C@H]3CC[C@H]2C1=O,-3.42 (inactive)
2,CCOC(=O)CCN1C(=O)[C@H]2[C@H]3[C@H](O)[C@H](O)CC(=NOCC=C(C)CCC=C(C)C)[C@H]3CC[C@H]2C1=O,0.765 (inactive)
3,CO[C@H]1COC(=O)[C@H](CCSC)NC(=O)CC=C[C@@H](C)[C@H](OC)COC(=O)[C@@H](OCc2ccccc2)C=C[C@@H]1C,-1.29 (inactive)
4,CC(C)[C@@H](OCc1ccccc1)[C@H](C)C=NO[C@@H](C)c1cn([C@H](CO)Cc2ccccc2)nn1,-5.22 (inactive)
5,O=C(NCCC[N+]1=CC=NC1c1ccccc1)N1CCCc2nc(-c3ccc(Br)cc3)ccc21 (centres undefined),-7.21 (inactive)
6,CCOC(=O)CCN1C(=O)[C@H]2[C@H]3[C@H](O)[C@H](O)CC(=O)[C@@H]3CC[C@H]2C1=O,-2.98 (inactive)
7,O=C1CCCC=C1C(O)c1ccc([N+](=O)[O-])cc1 (centres undefined),0.164 (inactive)
8,COC(=O)[C@H](C)NC(=O)CCC1CC(OC(=O)NCCc2ccc(F)cc2)CC2(CCCC(COC(=O)NCCOc3ccccc3)O2)O1 (some centres undefined),-1.1 (inactive)
9,CC#CCOCCC=C1c2ccccc2[C@@H](OC)[C@@H]1C,-3 (inactive)
10,Cc1ccc2[nH]c3nc(CCCn4ccnc4-c4ccccc4)nnc3c2c1,-0.867 (inactive)
11,COc1ccc(COC(=O)NN=C2C[C@@H](O)[C@@H](O)[C@@H]3[C@@H]4C(=O)N(Cc5ccc6c(c5)OCO6)C(=O)[C@@H]4CC[C@H]23)cc1,-0.118 (inactive)
12,CCOC(=O)[C@H](Cc1ccccc1)NC(=O)CCC1CC(OC(=O)NCc2cccc3ccccc23)CC2(CCCC(COC(=O)NCc3ccc4c(c3)OCO4)O2)O1 (some centres undefined),-3.19 (inactive)
13,CC(=O)OC[C@H]1O[C@H](CC=NOC(C)CN2CCCc3nc(C)c(C)cc32)C=C[C@@H]1OC(C)=O (some centres undefined),-6.1 (inactive)
14,O=C1[C@H]2[C@H]3[C@H](O)[C@H](O)CC(=NO[C@@H]4O[C@H](CO)[C@@H](O)[C@H](O)[C@H]4O)[C@H]3CC[C@H]2C(=O)N1C[C@@H]1CCCO1,0.594 (inactive)
15,C#CCCCON=C1C[C@@H](O)[C@@H](O)[C@@H]2[C@@H]3C(=O)N(C[C@@H]4CCCO4)C(=O)[C@@H]3CC[C@@H]12,0.866 (inactive)
16,CCN1C(=O)[C@H]2[C@H]3[C@H](O)[C@H](O)CC(=NOCC[C@@H]4C=C[C@H](OC(C)=O)[C@@H](COC(C)=O)O4)[C@@H]3CC[C@H]2C1=O,-1.8 (inactive)
17,CC(=O)OC[C@H]1O[C@@H](ON=C(C)CCC(=O)OC[C@H]2O[C@H](C#Cc3ccccc3)C=C[C@@H]2Oc2ccc(C)cc2)[C@H](OC(C)=O)[C@@H](OC(C)=O)[C@@H]1OC(C)=O,-3.79 (inactive)
18,CO[C@H]1C[C@@H]2C[C@H](O)CC(CC(=O)O[C@@H](C=CCC(C)C)C[C@@H]3CC[C@H](C)[C@@H](C1)O3)O2,-0.952 (inactive)
